The supplement of paper PMC6555819

How the values were obtained:
Assay in all cases: PBM binding z-score (relative to random genomic background probes); higher = stronger binding; sequences stand for … in GC…GCGATTGACAGCGTAGAATGAAGG
[1] = tested on: PPARg:RXRa DBDmut IVT, anti-RXR (DBD mutation: RXRa K156A/R161A, NR concentration 270 nM, RXRa partner concentration 90 nM)
Method in brief: (§1)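 Binding z-scores take random background probes as their reference. They come from custom Agilent 4×180K protein-binding microarrays incubated 1 h with ligand-free nuclear receptor dimers, with antibodies against each partner (one per run) detecting binding. Scanned fluorescence was regression-normalized.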

[2] = tested on: PPARg:RXRa IVT, anti-PPARg (NR concentration 270 nM, RXRa partner concentration 90 nM)
Method in brief: as §1

[3] = tested on: PPARg DBDmut:RXRa IVT, anti-PPARg (DBD mutation: PPARg1 K132A/R137A, NR concentration 270 nM, RXRa partner concentration 90 nM)
Method in brief: as §1

[4] = tested on: PPARg DBDmut IVT, anti-PPARg (DBD mutation: PPARg1 K132A/R137A, NR concentration 270 nM)
Method in brief: as §1

[5] = tested on: PPARg homodimer (NR concentration 180 nM)
Method in brief: as §1

[6] = tested on: PXR:RXRa (NR concentration 270 nM, RXRa partner concentration 90 nM)
Method in brief: as §1

[7] = tested on: PXR homodimer (NR concentration 270 nM)
Method in brief: as §1

[8] = tested on: RARa:RXR (NR concentration 270 nM, RXRa partner concentration 90 nM)
Method in brief: as §1

[9] = tested on: RARa homodimer (NR concentration 270 nM)
Method in brief: as §1

[10] = tested on: RARb:RXRa (NR concentration 270 nM, RXRa partner concentration 90 nM)
Method in brief: as §1

[11] = tested on: RARb homodimer (NR concentration 270 nM)
Method in brief: as §1

[12] = tested on: RARg:RXRa (NR concentration 270 nM, RXRa partner concentration 90 nM)
Method in brief: as §1

[13] = tested on: RARg homodimer (NR concentration 270 nM)
Method in brief: as §1

[14] = tested on: RXRa DBDmut IVT, anti-RXR (DBD mutation: RXRa K156A/R161A, NR concentration 90 nM)
Method in brief: as §1

[15] = tested on: RXRa homodimer (NR concentration 180 nM)
Method in brief: as §1

[16] = tested on: THRa:RXRa (NR concentration 90 nM, RXRa partner concentration 90 nM)
Method in brief: as §1

[17] = tested on: THRa homodimer (NR concentration 90 nM)
Method in brief: as §1

[18] = tested on: VDR homodimer (NR concentration 270 nM)
Method in brief: as §1

Sequence | PBM binding z-score [1] | PBM binding z-score [2] | PBM binding z-score [3] | PBM binding z-score [4] | PBM binding z-score [5] | PBM binding z-score [6] | PBM binding z-score [7] | PBM binding z-score [8] | PBM binding z-score [9] | PBM binding z-score [10] | PBM binding z-score [11] | PBM binding z-score [12] | PBM binding z-score [13] | PBM binding z-score [14] | PBM binding z-score [15] | PBM binding z-score [16] | PBM binding z-score [17] | PBM binding z-score [18]
AATACAGGGTCATCGTAGGCCAAAGTACGCACAG | 2.81 | 4.06 | 3.81 | 2.62 | 3.47 | 5.59 | 1.03 | 5.27 | 1.3 | 4.29 | 3.71 | 5.86 | 5.3 | 3.63 | 6.87 | 4.53 | 1.34 | 3.98
ACTATTAGTTGCGACGAGGGCAACCGATAGGTTG | -0.375 | 0.286 | 0.385 | 0.517 | 0.166 | 0.401 | -0.0266 | 0.277 | 0.0553 | 0.852 | 0.942 | 0.259 | 0.489 | 0.4 | 0.472 | 1.09 | 0.3 | 0.643
CCAAGCAGGCCAATCTGGGTCACTCAAGGCTTGA | 4.53 | 4.91 | 0.213 | -1.24 | 0.382 | 1.26 | -0.284 | 1.71 | -1.17 | 1.62 | 2.26 | 1.4 | 1.34 | 0.0779 | 1.25 | 3.74 | 0.319 | 0.154
CCTAGGTGGTCAAGGTCACACACGCTATAGGTAC | 1.34 | 3.54 | 0.368 | 0.561 | 4.82 | 4.24 | 1.58 | 4.44 | 1.3 | 4.22 | 4.16 | 4.81 | 4.61 | 1.79 | 4.66 | 4.09 | 4.01 | 3.06
CCTACTGGGCCACGAAAGGTCATTGACTCAGTGA | 5.69 | 5.8 | 0.0683 | -0.677 | 2.13 | 5.15 | 1.92 | 5.49 | 0.622 | 4.03 | 4.8 | 4.9 | 4.53 | 0.581 | 4.92 | 3.77 | 0.711 | 2.15
TCTGCTAGGTCAGTCGGTCAGCTAACGAGCTGCC | 3.05 | 3.83 | -0.327 | -0.109 | 0.456 | -0.00116 | -1.21 | 0.436 | -1.08 | 3.6 | 3.32 | 3.52 | 4.64 | 0.278 | 1.08 | 1.17 | 0.0132 | -1.13
GCTGCTAGGTCAGGTTGGTCAGCTACCGGGTACG | 2.57 | 2.37 | -0.857 | -0.886 | 0.811 | 0.288 | -0.331 | 0.391 | -0.864 | 3.32 | 2.79 | 2.17 | 3.73 | 0.371 | 0.808 | 1.76 | 0.717 | 0.476
TCAGACAGGTGAAGGTAGCTCAGGTACGCAGTCG | 2.37 | 0.501 | 0.112 | 0.071 | 0.349 | 0.216 | -0.0197 | 0.316 | 0.354 | 1.07 | 0.62 | 0.413 | 0.456 | 1.13 | 0.741 | 0.667 | 0.148 | -0.026
CTACCAAGGTGAACACGGTCGTTGATTACTATTC | 2.72 | 2.43 | 0.613 | -0.0431 | 0.251 | 0.292 | 0.00892 | 0.57 | 0.749 | 1.88 | 1.24 | 0.852 | 0.843 | 0.773 | 0.777 | 2.07 | 0.961 | 0.015
CCTAGAAGGCCAATCTGGGTCACTCAAGGCTTGA | 3.74 | 4.78 | -0.238 | -1.07 | 1.21 | 1.86 | -0.344 | 2.12 | 0.185 | 2.4 | 2.78 | 1.98 | 2.37 | 0.567 | 1.55 | 4.27 | 0.262 | 0.0868
CGTCCAAGGTCAATGCTAGGTTAGTGAAAGCATT | 2.98 | 3.27 | 0.204 | -0.204 | 2.37 | 3.78 | 0.753 | 3.88 | 0.52 | 5.04 | 2.54 | 6.12 | 6.16 | 3.86 | 4.75 | 3.91 | 2.27 | 2.58
CGTCAAAGTTCAACTAAGGGAACGTAAAGCACGC | 0.0961 | 1.71 | 0.646 | 0.162 | 2.6 | 4.91 | 3.23 | 3.84 | 1.55 | 5.25 | 3.93 | 5.85 | 6.56 | 4.65 | 5.21 | 4.49 | 0.0368 | 3.51
TAGGCTAGGTCATGCGGGCCAGTATAGTGTCGGC | 2.31 | 2.92 | 0.345 | 0.348 | 1.24 | 1.21 | -0.485 | 2.05 | 0.442 | 3.84 | 3.1 | 3.73 | 4.44 | 0.47 | 3.14 | 2.77 | 0.748 | 0.519
TCTTGTAGATCAATAGGAGGTTAAGAAAGATCGA | 1.97 | 0.955 | 0.693 | 0.624 | 0.344 | 0.712 | 0.557 | 1.04 | 0.522 | 0.202 | 0.457 | 0.595 | 0.446 | 1.01 | 0.992 | 0.723 | -0.311 | -0.266
CCGAGTAGGTTATGGGGCATTCTGGCAACGGTGA | 3.05 | 3.19 | -0.237 | -1.42 | 1.24 | 0.151 | 0.0972 | 0.523 | 0.262 | 0.978 | 1.05 | 0.374 | 0.468 | 0.11 | 0.554 | 0.0308 | 0.157 | 0.195
